Test results: PubChem BioAssay (NCATS)
Results filed as inconclusive are left out. Values without a mark were called inactive. Calls follow the shape of the dose curve; as a rule, active = well fitted curve in the direction sought with a large enough effect; inconclusive = small, poorly fitted or top-dose-only effect, or effect the other way, or another doubt; inactive = no such curve, though single readings can be large or run the other way.

Assay: qHTS Assay for Identification of Small Molecule Agonists for NFkB Signaling Pathway. (AID 624478);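 also: compounds tested together with TNF alpha at its EC50 of 10 pM; 0% is about no effect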
Settings: NFkB pathway reporter cell assay, agonist mode, cells co-stimulated with 10 pM TNF alpha; series mostly up to 46.1 µM; activation: at the top concentration
Description: The TNF alpha/NFkB signaling pathway was assayed in NFkB-bla cells (Invitrogen), a ME-180 cervical carcinoma line containing a stably integrated beta-lactamase reporter gene controlled by a NFkB response element. This reporter is induced by TNF alpha at 10 pM EC50 and inhibited by the proteosome inhibitor MG-132 at approximately 100 nM IC50. The assay was screened at the EC50 of TNF alpha activation to identify activators of TNF alpha/NFkB signaling
Cells were trypsinized, washed in assay medium (AM, OPTI MEM with 0.5% fetal bovine serum, 0.1 mM nonessential amino acids, 1 mM sodium pyruvate, 10mM HEPES pH 7.3, 100U/ml penicillin, and 100 ug/ml streptomycin) and plated at 1000 cells/5 uL/well into black clear-bottom 1536 well plates. After an overnight incubation at 37 C and 5% CO2, 23 nL of compound were delivered by a pin tool, 1 uL of TNF alpha (10 pM final concentration in AM) was added and plates were incubated at 37 C for 5 hrs. One uL of LiveBLAzerTM detector mix (Invitrogen) was added, the plates incubated at room temperature for 2 hrs, and fluorescence intensity at 460 and 530 nm emission was measured at 405 nm excitation by an Envision (Perkin Elmer).

| Compound | activation |
| --- | --- |
| CC(=O)Nc1ccc([C@H](C)C(=O)Nc2ncc(C(C)C)s2)cc1 | -1.42% |
| O=C(Nc1cc(Cl)cc2c1[nH]c1cnccc12)c1cccnc1 | 0.822% |
| COc1cc2ncnc(-n3nc(-c4ccccn4)nc3N)c2cc1OC | -0.422% |
| COc1ccc(C2CC(c3ccccc3)=NN2c2ccc(S(N)(=O)=O)cc2)cc1 (centres undefined) | -1.63% |
| COc1cc(Nc2ncc(F)c(Nc3ccc4c(n3)NC(=O)C(C)(C)O4)n2)cc(OC)c1OC | -2.2% |
| CC(C)C(=O)Nc1ncc(-c2cc(C(F)F)nn2-c2c(Cl)cccc2Cl)s1 | -1.13% |
| COc1cc(N2CCC(N3CCN(C)CC3)CC2)ccc1Nc1ncc(Cl)c(Nc2ccccc2S(=O)(=O)C(C)C)n1 | 3.69% |
| CCOC(CN1C(=O)[C@](CC(=O)Nc2ccc(C)cc2)(NC(=O)Nc2ccc(C)cc2)c2ccccc21)OCC | -1.17% |
| CS(=O)c1ccc(-c2nc(-c3ccc(F)cc3)c(-c3ccncc3)[nH]2)cc1 (centres undefined) | -2.01% |
| COc1cc2ncnc(Nc3ccc(F)c(Cl)c3)c2cc1OCCCN1CCOCC1 | -0.107% |
| CO[C@H]1C[C@@H]2CC[C@@H](C)[C@@](O)(O2)C(=O)C(=O)N2CCCC[C@@H]2C(=O)O[C@H]([C@H](C)C[C@@H]2CC[C@H](OCCO)[C@H](OC)C2)CC(=O)[C@H](C)C=C(C)[C@@H](O)[C@@H](OC)C(=O)[C@H](C)C[C@H](C)C=CC=CC=C1C | 1.46% |
| CO[C@H]1C=CC=C(C)C(=O)NC2=CC(=O)C(NCCN(C)C)=C(C[C@@H](C)C[C@H](OC)[C@@H](O)[C@@H](C)C=C(C)[C@@H]1OC(N)=O)C2=O | 1.21% |
| CC(C)(C)c1cc(C(=O)O)c(NC(=O)Nc2ccc3[nH]ncc3c2)s1 | -0.827% |
| O=C1C(Cl)=C(NCCN2CCOCC2)C(=O)c2ncccc21 | 6.73% |
| O=C1Nc2ccc(Cl)cc2C(C#CC2CC2)(C(F)(F)F)O1 (centres undefined) | -0.36% [at 92.2 µM] |
| CO[C@@H](C(=O)N1Cc2[nH]nc(NC(=O)c3ccc(N4CCN(C)CC4)cc3)c2C1)c1ccccc1 | -1.34% |
| O=C(Nc1ccccc1-c1cn2c(CN3CCNCC3)csc2n1)c1cnc2ccccc2n1 | -0.436% |
| CN(C)Cc1ccc(-c2nc3cccc4c3n2CCNC4=O)cc1 | -2.11% |
| CC(=O)N(C)C1(c2ccccc2)CCN(CCC[C@]2(c3ccc(Cl)c(Cl)c3)CCCN(C(=O)c3ccccc3)C2)CC1 | -0.368% |
| COc1ncc(-c2ccc3nccc(-c4ccnnc4)c3c2)cc1NS(=O)(=O)c1ccc(F)cc1F | -0.841% |

| Compound | activation |
| --- | --- |
| CCOc1ccc(Nc2nc(-c3c(C)nc4ccccn34)cs2)cc1 | 1.46% |
| COc1cccc2c1CCCC2CCCN1CCN(C2CCCCC2)CC1 (centres undefined) | -0.0655% |
| CN(C)C1CCN(C(=O)c2ccc(NC(=O)Nc3nc(N4CCOCC4)nc(N4CCOCC4)n3)cc2)CC1 | 3.28% |
| O=C(N[C@@H](c1ccccc1)[C@@H]1CCCCN1)c1cccc(C(F)(F)F)c1Cl | 1.8% |
| CC(C)[C@H](CO)Nc1nc(Nc2ccc(C(=O)O)c(Cl)c2)c2ncn(C(C)C)c2n1 | -1.42% |
| CN1CCN(CCOc2cc(OC3CCOCC3)c3c(Nc4c(Cl)ccc5c4OCO5)ncnc3c2)CC1 | -1.37% |
| CC1=C(/C=C/C(C)=C/C=C/C(C)=C/C(=O)Nc2ccc(O)cc2)C(C)(C)CCC1 | 2.58% |
| O=C(O)c1ccc(-c2cc3cccnc3c(-c3ccc4nonc4c3)n2)cc1 | -2.76% |
| Cc1ccc(F)c(NC(=O)Nc2ccc(-c3cccc4[nH]nc(N)c34)cc2)c1 | 5.34% |
| O=c1cc(CN2CCOCC2)occ1OCCCCCSc1ccnc2cc(C(F)(F)F)ccc12 | -1.09% |
| CC(C)(C(=O)NCC(F)(F)C(F)(F)F)C(=O)N[C@@H]1C(=O)Nc2ccccc2-c2ccccc21 | -0.471% |
| CC(C)(C)C(=O)Oc1ccc2c(c1)nc(NC(=O)c1cccc([N+](=O)[O-])c1)n2CCCO | 3.29% |
| OC[C@H]1O[C@@H](n2cnc3c2NC=NC[C@@H]3O)C[C@H]1O | -2.05% |
| O=c1cc(N2CCOCC2)oc2c(-c3cccc4c3sc3ccccc34)cccc12 | 8.07% |
| O=C(CCCCCCC(=O)Nc1ccccc1)NO | -1.11% [at 92.2 µM] |
| CC(C)(C)COc1ccc(-n2cc(C(=O)O)cn2)cc1C#N | -0.573% |
| O=C(O)CCC1CCC(c2cc(F)ccc2F)(S(=O)(=O)c2ccc(Cl)cc2)CC1 (centres undefined) | -2.07% |
| Cc1nc(N)sc1-c1ccnc(Nc2ccc(N3CCOCC3)cc2)n1 | -1.15% |
| Clc1ccc(-c2nc3sccn3c2C=NOCc2ccc(Cl)c(Cl)c2)cc1 | 1.81% |
